The text below walks through data of PubChem BioAssay (Tox21).

Each structure is given as a SMILES string. Values without a mark were called inactive. Records with an inconclusive call do not appear. Active and inactive are the calls of the source. Unless noted, calls come from the whole dose curve.

Experiment [1] is described as follows: qHTS assay to identify small molecule antagonists of the sonic hedgehog signaling (Shh) pathway (AID 1259369). Note: nearly all actives have a fitted effect of over 45% in size. Note: potency is the fitted concentration of half-maximal effect. Summed up: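 NIH/3T3-derived Gli1-Luc reporter cells plated 4 h, dosed with compound, then stimulated with conditioned medium for 24 h at 37 C. Firefly luciferase luminescence read after 30 min with detection reagent at room temperature.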
On the technique in general: Quantitative high-throughput screening tests each substance at several concentrations.

Experiment [2] addresses Estrogen receptor beta (Homo sapiens) (UniProt Q92731). The experiment is described as follows: qHTS assay to identify small molecule agonists of the estrogen receptor beta (ER-beta) signaling pathway (AID 1259377; active = well fitted activation curve with a large enough effect in the signal ratio in the repeat runs, not every such curve was filed as active; the % refers to the signal ratio; note: potency is the fitted concentration of half-maximal effect). A digest of the protocol:
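A UAS-controlled beta-lactamase reporter in ER-beta-UAS-bla HEK293T cells reports receptor activation. Compounds act for 16 hr at 37C in 2% charcoal-stripped serum, and a FRET substrate is read by fluorescence after 2 hours.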

Experiment [3] is described as follows: qHTS assay to identify small molecule agonists of the androgen receptor (AR) signaling pathway in the presence of an antagonist - cell viability counter screen (AID 1259379; active = well fitted curve in the direction sought with a large enough effect in the repeat runs; an effect the other way counts as inactive or inconclusive;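 note: MDA-kb2 human breast cancer cells carrying an MMTV luciferase reporter; series mostly up to about 92 µM; nearly all actives have a fitted effect of over 25% in size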). Summed up:
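MDA-kb2 cells (MMTV-luciferase, AR/GR), 3,000/well, 5 h attachment, then 3.0 µM nilutamide (final) and compounds at 15 concentrations. Viability by CellTiter-Fluor fluorescence after 16 h at 37 °C, 0% CO2, in the reporter wells.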

For experiment [4], the target named is Androgen receptor (Homo sapiens) (UniProt P10275). Put plainly: qHTS assay to identify small molecule agonists of the androgen receptor (AR) signaling pathway in the presence of an antagonist (AID 1259381). Note: nearly all actives have a fitted effect of over 15% in size. Note: potency is the fitted concentration of half-maximal effect. Summed up:
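MDA-kb2 cells carrying MMTV-luciferase (AR/GR responsive), 3,000 cells/well, co-treated with 3.0 uM nilutamide final. Compounds at 15 concentrations, 16 hr at 37C without CO2. Luciferase luminescence read after 30 min with ONE-Glo.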

Experiment [5] in a line: qHTS assay to identify small molecule antagonists of the estrogen receptor beta (ER-beta) signaling pathway - cell viability counter screen (AID 1259382; active = well fitted curve in the direction sought with a large enough effect in the repeat runs; an effect the other way counts as inactive or inconclusive;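 note: HEK293T cells carrying ER-beta-UAS-bla reporter stimulated with estradiol; series mostly up to about 92 µM; nearly all actives have a fitted effect of over 55% in size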). Summed up: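 ER-beta-UAS-bla HEK293T cells in 2% charcoal-stripped FBS medium, treated with compound plus 1 nM 17-beta-estradiol for 16 h at 37C. Viability read by CellTiter-Glo luminescence after 30 min at room temperature in the same wells.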

Experiment [6] in a line: qHTS assay to identify small molecule agonists or antagonists of the thyroid stimulating hormone receptor (TSHR) signaling pathway - wild type cell line counter screen (AID 1259384). A digest of the protocol: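 Counter screen in untransfected Hek293: compounds (15-point titration, triplicate) plus phosphodiesterase inhibitor Ro20-1724 added after 18 h plating; 30 min RT. Intracellular cAMP via competitive d2/cryptate immunoassay, 1 h incubation.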

The target of experiment [7] is Thyrotropin receptor (Homo sapiens) (UniProt P16473). Put plainly: qHTS assay to identify small molecule antagonists of the thyroid stimulating hormone receptor (TSHR) signaling pathway (AID 1259385). Note: nearly all actives have a fitted effect of over 20% in size. A digest of the protocol: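 Antagonist mode: compound-treated TSHR-expressing HEK293 cells were stimulated with 1.5 ng/mL TSH (final) in presence of Ro20-1724 for 30 min at RT. HTRF cAMP detection after 1 h; each compound tested at 15 concentrations, triplicate.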
Thyrotropin receptor (Homo sapiens), sequence (P16473 whole entry, looked up): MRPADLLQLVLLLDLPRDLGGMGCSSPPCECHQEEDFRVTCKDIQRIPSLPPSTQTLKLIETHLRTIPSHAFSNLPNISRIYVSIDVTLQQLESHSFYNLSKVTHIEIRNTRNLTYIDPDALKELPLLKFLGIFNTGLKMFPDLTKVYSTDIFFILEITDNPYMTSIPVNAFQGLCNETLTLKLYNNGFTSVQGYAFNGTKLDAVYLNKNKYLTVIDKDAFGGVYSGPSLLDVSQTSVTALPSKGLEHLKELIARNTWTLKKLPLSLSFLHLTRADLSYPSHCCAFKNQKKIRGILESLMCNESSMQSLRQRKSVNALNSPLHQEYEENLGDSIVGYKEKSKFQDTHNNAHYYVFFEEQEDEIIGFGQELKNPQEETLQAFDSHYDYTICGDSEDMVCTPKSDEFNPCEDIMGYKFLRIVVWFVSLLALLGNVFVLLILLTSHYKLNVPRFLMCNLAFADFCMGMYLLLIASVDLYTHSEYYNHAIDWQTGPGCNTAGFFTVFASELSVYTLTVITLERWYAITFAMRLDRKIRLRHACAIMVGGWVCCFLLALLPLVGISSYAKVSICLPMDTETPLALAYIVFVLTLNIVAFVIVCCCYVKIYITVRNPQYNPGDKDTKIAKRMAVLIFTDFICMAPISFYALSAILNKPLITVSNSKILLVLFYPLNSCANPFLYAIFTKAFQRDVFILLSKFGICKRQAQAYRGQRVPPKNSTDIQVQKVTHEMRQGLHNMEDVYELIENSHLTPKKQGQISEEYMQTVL

Experiment [8] in a line: qHTS assay to identify small molecule agonists of the estrogen receptor alpha (ER-alpha) signaling pathway in the presence of an antagonist - cell viability counter screen (AID 1259386; active = well fitted curve in the direction sought with a large enough effect in the repeat runs; an effect the other way counts as inactive or inconclusive;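 note: series mostly up to about 92 µM; cells exposed to compounds for 22 h at 37 °C before the viability read; nearly all actives have a fitted effect of over 30% in size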). A digest of the protocol: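 Cell viability in VM7Luc4E2 cells (endogenous full-length ER-alpha) measured by CellTiter-Fluor fluorescence in the same wells as the luciferase screen. Cells pre-cultured 5 days in charcoal-stripped serum, then treated 22 h with compounds at 15 concentrations plus 10.0nM ICI-182,780.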

Experiment [9] concerns the target Progesterone receptor (Homo sapiens) (UniProt P06401). The experiment is described as follows: qHTS assay to identify small molecule agonists of the progesterone receptor (PR) signaling pathway (AID 1346784). Note: nearly all actives have a fitted effect of over 30% in size. A digest of the protocol: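 Agonist mode, quantitative HTS format in a HEK 293T line expressing a UAS-controlled beta-lactamase reporter; 16 hr compound exposure at 37C in 2% charcoal-stripped FBS, then LiveBLAzer B/G FRET fluorescence.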

A short description of experiment [10]: qHTS assay to identify small molecule agonists of the progesterone receptor (PR) signaling pathway - cell viability counter screen (AID 1346799). Note: nearly all actives have a fitted effect of over 45% in size. A digest of the protocol:
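Counter screen for cytotoxicity: compound-treated PR-UAS-bla HEK293T cells (16 hr, 37C, 5% CO2) were assayed with CellTiter-Glo, luminescence measured after 30 min at room temperature.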

A short description of experiment [11]: qHTS assay to identify small molecule antagonists of the TGF-beta/Smad signaling pathway - cell viability counter screen (AID 1346824; active = well fitted curve in the direction sought with a large enough effect in the repeat runs; an effect the other way counts as inactive or inconclusive; note: nearly all actives have a fitted effect of over 50% in size). Summed up:
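Cytotoxicity counter-screen run in the same wells as the beta-lactamase Smad reporter read: CellTiter-Glo luminescence after 30 min at room temperature. HEK 293T SBE-bla cells had 5 hr compound exposure at 37 C with TGF-beta1 (0.25 ng/mL stock).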

The nature of experiment [12]: qHTS assay to identify small molecule agonists of the TGF-beta/Smad signaling pathway - cell viability counter screen (AID 1346829; active = well fitted curve in the direction sought with a large enough effect in the repeat runs; an effect the other way counts as inactive or inconclusive; note: top concentration of the series differs between compounds; nearly all actives have a fitted effect of over 45% in size). Summed up:
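Same-well cytotoxicity: CellTiter-Glo added after the 2 hr room-temperature beta-lactamase substrate step, luminescence measured 30 min later; cells had 5 hr of compound at 37 C.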

The nature of experiment [13]: qHTS assay to identify small molecule agonists of the TGF-beta/Smad signaling pathway (AID 1346859; active = well fitted activation curve with a large enough effect in the signal ratio in the repeat runs, not every such curve was filed as active; the % refers to the signal ratio; note: series mostly up to about 77 µM). Summed up:
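Smad-responsive beta-lactamase reporter cells (HEK 293T) received compounds from DMSO stocks after overnight attachment, were incubated 5 hr, then treated 2 hr with FRET substrate before dual-emission fluorescence measurement (405 nm excitation).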

Experiment [14] concerns the target Thyrotropin-releasing hormone receptor (Homo sapiens) (UniProt P34981). The experiment is described as follows: qHTS assay to identify small molecule antagonists of the thyrotropin-releasing hormone receptor (TRHR) signaling pathway (AID 1346877; active = well fitted inhibition curve with a large enough effect in the repeat runs, not every such curve was filed as active; note: series mostly up to about 51 µM). Summed up: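 TRHR-expressing HEK293 cells loaded with calcium dye for 2 h at 37 C; compounds pre-incubated 5 min at room temperature before TRH challenge at 1 nM final. Intracellular calcium fluorescence read kinetically for 3 min; 15 concentrations in triplicate.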

For experiment [15] the target is unchanged. The experiment is described as follows: qHTS assay to identify small molecule agonists of the thyrotropin-releasing hormone receptor (TRHR) signaling pathway (AID 1346891). Note: series mostly up to about 58 µM. Summed up: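 Agonist-mode calcium mobilisation screen: TRHR-transfected HEK293 cells cultured overnight (18 h), dye-loaded for 2 h at 37 °C, exposed to compounds, and monitored by fluorescence for 3 min.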

A short description of experiment [16]: qHTS assay to identify small molecule agonists of the estrogen receptor beta (ER-beta) signaling pathway - cell viability counter screen (AID 1259380; active = well fitted curve in the direction sought with a large enough effect in the repeat runs; an effect the other way counts as inactive or inconclusive; note: nearly all actives have a fitted effect of over 30% in size). A digest of the protocol:
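ER-beta-UAS-bla HEK293T cells in medium with 2% charcoal-stripped FBS, pre-incubated 6 hr, then treated 16 hr at 37C. Cytotoxicity read in the same wells by CellTiter-Glo luminescence after 30 min at room temperature.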

Experiment [17] addresses Estrogen receptor (Homo sapiens) (UniProt P03372). The experiment is described as follows: qHTS assay to identify small molecule agonists of the estrogen receptor alpha (ER-alpha) signaling pathway in the presence of an antagonist (AID 1259383). For activation: top concentration of the series differs between compounds. Note: nearly all actives have a fitted effect of over 15% in size. Note: potency is the fitted concentration of half-maximal effect. A digest of the protocol: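 VM7Luc4E2 cells express endogenous full-length ER-alpha with an ERE-luciferase reporter and were hormone-deprived for 5 days. Compounds at 15 concentrations were added with 10.0nM ICI-182,780 for 22hr at 37C. Luminescence was read with ONE-Glo.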

Experiment [18] deals with Progesterone receptor (Homo sapiens) (UniProt P06401). Put plainly: qHTS assay to identify small molecule antagonists of the progesterone receptor (PR) signaling pathway (AID 1346795; active = well fitted inhibition curve with a large enough effect in the signal ratio in the repeat runs, not every such curve was filed as active; the % refers to the signal ratio; note: potency is the fitted concentration of half-maximal effect). Summed up:
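HEK293T PR-UAS-bla reporter cells in charcoal-stripped serum (2%) received compound after a 6 hr settling period, followed by R5020 agonist at 1 nM final; 16 hr incubation preceded the FRET substrate step and fluorescence measurement.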

Experiment [19] in a line: qHTS assay to identify small molecule antagonists of the progesterone receptor (PR) signaling pathway - cell viability counter screen (AID 1346798; active = well fitted curve in the direction sought with a large enough effect in the repeat runs; an effect the other way counts as inactive or inconclusive; note: series mostly up to about 92 µM; nearly all actives have a fitted effect of over 50% in size). A digest of the protocol:
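Same-well multiplex: after 16 hr at 37C with compound and R5020 stimulation, HEK293T cells carrying a UAS-bla reporter received LiveBLAzer substrate (2 hr RT), then CellTiter-Glo (30 min RT) for luminescent viability.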

For experiment [20], the target named is Estrogen receptor beta (Homo sapiens) (UniProt Q92731). Put plainly: qHTS assay to identify small molecule antagonists of the estrogen receptor beta (ER-beta) signaling pathway (AID 1259378; active = well fitted inhibition curve with a large enough effect in the signal ratio in the repeat runs, not every such curve was filed as active; the % refers to the signal ratio). A digest of the protocol: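 Antagonist mode: compounds added to beta-lactamase reporter HEK293T ER-beta-UAS cells stimulated with E2 (1nM final), 16 hr at 37C. LiveBLAzer B/G FRET substrate, 2 hours room temperature, fluorescence read-out.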
Estrogen receptor beta (Homo sapiens), sequence (Q92731 whole entry, looked up): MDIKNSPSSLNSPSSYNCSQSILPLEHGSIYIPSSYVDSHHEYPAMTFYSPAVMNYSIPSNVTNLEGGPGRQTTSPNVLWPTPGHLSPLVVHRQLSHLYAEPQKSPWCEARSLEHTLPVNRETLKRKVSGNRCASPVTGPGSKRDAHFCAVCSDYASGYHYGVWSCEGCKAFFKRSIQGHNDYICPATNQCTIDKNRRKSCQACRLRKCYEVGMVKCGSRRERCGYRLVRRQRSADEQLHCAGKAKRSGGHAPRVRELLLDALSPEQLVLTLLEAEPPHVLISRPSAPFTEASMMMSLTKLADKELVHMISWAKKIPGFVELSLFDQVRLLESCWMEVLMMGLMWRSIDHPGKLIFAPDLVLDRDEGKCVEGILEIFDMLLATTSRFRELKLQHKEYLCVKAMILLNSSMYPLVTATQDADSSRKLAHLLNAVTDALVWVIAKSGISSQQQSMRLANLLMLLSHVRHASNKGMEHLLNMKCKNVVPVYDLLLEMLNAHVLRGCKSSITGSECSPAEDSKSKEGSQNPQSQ
% is set by controls: 0 for no effect and ±100 for the full control effect.

Progesterone receptor (Homo sapiens), sequence (P06401 whole entry, looked up): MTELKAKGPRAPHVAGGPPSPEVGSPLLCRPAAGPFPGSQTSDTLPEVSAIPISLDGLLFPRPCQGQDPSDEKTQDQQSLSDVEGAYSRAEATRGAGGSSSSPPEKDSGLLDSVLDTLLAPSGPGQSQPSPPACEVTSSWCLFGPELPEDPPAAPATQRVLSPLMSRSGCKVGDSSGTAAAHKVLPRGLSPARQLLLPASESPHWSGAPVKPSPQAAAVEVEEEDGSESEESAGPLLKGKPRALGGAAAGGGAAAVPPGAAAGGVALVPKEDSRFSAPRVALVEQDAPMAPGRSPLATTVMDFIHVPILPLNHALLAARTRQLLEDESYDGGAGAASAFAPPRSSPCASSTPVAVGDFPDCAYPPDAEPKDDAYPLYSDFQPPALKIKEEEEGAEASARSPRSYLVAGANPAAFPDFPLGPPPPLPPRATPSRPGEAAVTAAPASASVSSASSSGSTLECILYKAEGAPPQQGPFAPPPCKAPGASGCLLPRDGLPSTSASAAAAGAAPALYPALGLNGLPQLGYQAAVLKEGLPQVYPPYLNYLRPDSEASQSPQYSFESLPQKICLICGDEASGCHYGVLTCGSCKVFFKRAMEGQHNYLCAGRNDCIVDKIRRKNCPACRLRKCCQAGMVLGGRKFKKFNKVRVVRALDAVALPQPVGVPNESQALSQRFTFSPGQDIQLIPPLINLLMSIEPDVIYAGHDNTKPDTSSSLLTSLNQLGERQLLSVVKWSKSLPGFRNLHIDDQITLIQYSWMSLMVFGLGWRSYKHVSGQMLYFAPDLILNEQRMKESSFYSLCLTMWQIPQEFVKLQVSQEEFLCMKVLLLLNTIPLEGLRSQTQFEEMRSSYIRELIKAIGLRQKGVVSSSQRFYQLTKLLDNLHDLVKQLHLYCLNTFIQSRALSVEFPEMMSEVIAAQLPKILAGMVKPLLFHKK
Estrogen receptor (Homo sapiens), sequence (P03372 whole entry, looked up): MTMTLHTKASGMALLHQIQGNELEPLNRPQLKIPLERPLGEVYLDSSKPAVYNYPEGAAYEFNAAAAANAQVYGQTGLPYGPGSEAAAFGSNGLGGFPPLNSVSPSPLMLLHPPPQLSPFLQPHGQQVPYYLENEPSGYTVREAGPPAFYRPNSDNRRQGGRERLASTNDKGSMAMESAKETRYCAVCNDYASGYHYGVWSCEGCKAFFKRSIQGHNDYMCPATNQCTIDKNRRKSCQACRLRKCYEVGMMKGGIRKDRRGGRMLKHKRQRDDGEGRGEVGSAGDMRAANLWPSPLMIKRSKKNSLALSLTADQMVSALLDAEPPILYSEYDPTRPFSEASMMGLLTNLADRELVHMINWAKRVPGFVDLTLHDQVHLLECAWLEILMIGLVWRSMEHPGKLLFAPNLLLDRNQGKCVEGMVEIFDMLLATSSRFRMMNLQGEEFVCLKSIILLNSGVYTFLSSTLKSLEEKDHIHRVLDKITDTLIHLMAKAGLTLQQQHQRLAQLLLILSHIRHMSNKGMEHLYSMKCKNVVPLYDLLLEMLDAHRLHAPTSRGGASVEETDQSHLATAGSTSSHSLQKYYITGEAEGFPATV
Thyrotropin-releasing hormone receptor (Homo sapiens), sequence (P34981 whole entry, looked up): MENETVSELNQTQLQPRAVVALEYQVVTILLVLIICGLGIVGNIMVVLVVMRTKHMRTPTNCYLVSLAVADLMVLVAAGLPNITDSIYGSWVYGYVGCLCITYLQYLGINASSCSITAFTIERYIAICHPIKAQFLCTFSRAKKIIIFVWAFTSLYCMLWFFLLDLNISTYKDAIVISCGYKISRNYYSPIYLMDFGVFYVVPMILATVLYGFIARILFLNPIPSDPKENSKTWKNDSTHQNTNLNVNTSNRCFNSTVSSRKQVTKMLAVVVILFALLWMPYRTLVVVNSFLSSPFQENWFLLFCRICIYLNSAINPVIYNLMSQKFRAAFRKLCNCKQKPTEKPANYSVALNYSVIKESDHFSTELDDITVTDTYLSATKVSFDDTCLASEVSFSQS
Androgen receptor (Homo sapiens), sequence (P10275 whole entry, looked up): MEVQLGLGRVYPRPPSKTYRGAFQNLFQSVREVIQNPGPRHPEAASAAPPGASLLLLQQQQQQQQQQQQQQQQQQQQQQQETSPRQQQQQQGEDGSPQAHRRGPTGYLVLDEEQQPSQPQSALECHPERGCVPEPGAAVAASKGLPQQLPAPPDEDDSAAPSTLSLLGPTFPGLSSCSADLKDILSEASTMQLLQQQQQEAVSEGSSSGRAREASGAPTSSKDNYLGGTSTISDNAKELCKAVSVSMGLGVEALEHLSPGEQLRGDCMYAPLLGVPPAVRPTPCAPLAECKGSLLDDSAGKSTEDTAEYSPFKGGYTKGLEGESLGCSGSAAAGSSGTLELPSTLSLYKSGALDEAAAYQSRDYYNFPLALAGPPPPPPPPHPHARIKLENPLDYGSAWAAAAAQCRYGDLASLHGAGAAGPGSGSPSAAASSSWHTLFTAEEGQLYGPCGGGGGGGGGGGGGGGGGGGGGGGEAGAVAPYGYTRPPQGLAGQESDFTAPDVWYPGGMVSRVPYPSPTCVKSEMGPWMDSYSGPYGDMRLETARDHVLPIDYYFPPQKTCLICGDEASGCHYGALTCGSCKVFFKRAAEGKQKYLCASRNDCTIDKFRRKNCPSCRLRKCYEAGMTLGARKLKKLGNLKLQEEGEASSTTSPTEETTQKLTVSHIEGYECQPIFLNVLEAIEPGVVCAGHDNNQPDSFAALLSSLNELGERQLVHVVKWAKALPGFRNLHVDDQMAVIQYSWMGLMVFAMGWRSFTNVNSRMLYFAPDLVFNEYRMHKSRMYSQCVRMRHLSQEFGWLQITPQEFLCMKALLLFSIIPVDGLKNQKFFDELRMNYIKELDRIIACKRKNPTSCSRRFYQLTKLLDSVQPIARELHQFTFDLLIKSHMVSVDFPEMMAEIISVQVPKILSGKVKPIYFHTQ

With `CCCCCCCC/C=C\CCCCCCCC(N)=O`, the Potency entry in [1], in experiment [2], in experiment [3], in experiment [4], in experiment [5] and in experiment [6] was “inactive” each time. In addition, the Potency result in experiment [7], in experiment [8], in experiment [10], in experiment [11], in experiment [12] and in experiment [15] was “inactive” in each case. Besides, the result in experiment [9], in experiment [13] and in [14] was inactive.

Take `CCCCOC(=O)c1ccccc1C(=O)OCC(CC)CCCC` (stereo not given): the Potency entry in [1], in [2], in [3], in experiment [16], in experiment [17] and in [6] was “inactive” each time. The Potency result in [7], in experiment [8], in experiment [19], in experiment [10], in experiment [11] and in [12] was “inactive” in each case. The Potency entry in experiment [15] is “inactive”. Further, the compound was called inactive in experiment [9], in experiment [13] and in experiment [14]. Further, the Potency in experiment [18] was 48.6 µM (active).

With `Oc1ccc(Sc2ccc(O)cc2)cc1`, the Potency in experiment [1] was 20.3 µM (active); in experiment [2] it was 6.42 µM (active); in experiment [17], 14.4 µM (active); in [18], 18.1 µM (active). Further, the Potency entry in [3], in experiment [5], in experiment [6], in experiment [8], in experiment [11] and in experiment [12] was “inactive” in each case. Besides, the Potency result in [15] is “inactive”. In addition, the result in experiment [13] and in experiment [14] was inactive.

Consider `O=C(C(=O)c1ccc(Br)cc1)c1ccc(Br)cc1`, for which the Potency in experiment [1] is 6.78 µM (active); in experiment [4] it was 15.2 µM (active). Moreover, the activation in [2] is 0.63% [at 19 µM]; in experiment [17] it was 0.308% [at 19 µM]; in [13], 2.2% [at 15.8 µM]; in experiment [15] it was 0.083% [at 11.8 µM]. Moreover, the activity change, negative = cytotoxicity is 0.135% [at 19 µM] in experiment [3]; 0.571% [at 19 µM] in [16]; 0.0353% [at 19 µM] in experiment [8]; 14.5% [at 19 µM] in experiment [10]; 0.5% [at 15.8 µM] in experiment [12]. In [6], the cAMP activity change was 5.87% [at 18.9 µM, hits give high values]. For the same compound, in experiment [7], the activity change, negative = inhibition is -5.08% [at 19 µM]. For the same compound, the viability change, negative = cytotoxic in experiment [11] was 7.81% [at 15.8 µM]. Further, the activity, negative = inhibition in [14] was -2.27% [at 10.5 µM].

In the case of `O=S1(=O)c2cccc3cccc(c23)N1CCCN1CCN(c2ccc(F)cc2)CC1`, the Potency result in experiment [1], in experiment [2], in experiment [3], in experiment [5], in experiment [17] and in [6] was “inactive” each time. In addition, the Potency entry in experiment [7], in [8], in [11], in experiment [12] and in experiment [15] was “inactive” in each case. Also, the compound was called inactive in experiment [9], in experiment [13] and in experiment [14]. Further, the Potency in [18] was 18.8 µM (active).

Consider `CC1CCc2cc(F)cc3c(=O)c(C(=O)O)cn1c23` (stereo not given), for which the Potency result in experiment [1], in [2], in experiment [3], in experiment [5], in [6] and in [7] was “inactive” each time. In addition, the Potency result in [8], in experiment [18], in experiment [19], in experiment [10] and in experiment [11] was “inactive” throughout. For the same compound, the compound was classed as inactive in experiment [9].

Regarding `Nc1ccc(C(=O)N2CC3CC(CN(Cc4ccccc4)C3)C2)cc1`, the Potency entry in experiment [1], in experiment [2], in [20], in experiment [5], in experiment [17] and in [6] was “inactive” each time. The Potency result in [7], in [8], in experiment [19], in experiment [11], in experiment [12] and in experiment [15] was “inactive” in each case. Further, the compound was called inactive in [13].
